PMC11006913
Changes are numbered by the printed parent chain.

Assays:
Test in all cases: PBM; 200 nM protein, PBS
Conditions in all cases: dsDNA, one strand shown
HOXA2 [1] = target: HOXA2 (Homo sapiens, UniProt O43364 129-215, R185T)
HOXA2 [2] = target: HOXA2 (Homo sapiens, UniProt O43364 129-215, R185K)
HOXA2 [3] = target: HOXA2 (Homo sapiens, UniProt O43364 129-215, Y150S)
HOXA2 [4] = target: HOXA2 (Homo sapiens, UniProt O43364 129-215)
ALX1 = ALX1 (Homo sapiens, UniProt Q15699 118-204, L144R)
Chain of ALX1 (Q15699 118-204 L144R): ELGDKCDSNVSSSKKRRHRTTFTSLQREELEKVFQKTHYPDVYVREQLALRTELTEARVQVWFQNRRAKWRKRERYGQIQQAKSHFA

HOXA4 = HOXA4 (Homo sapiens, UniProt Q00056 201-287, W262F)
Chain of HOXA4 (Q00056 201-287 W262F): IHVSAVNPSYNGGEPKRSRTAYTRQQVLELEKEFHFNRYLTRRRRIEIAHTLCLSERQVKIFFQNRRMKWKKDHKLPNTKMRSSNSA

HOXB9 [5] = target: HOXB9 (Homo sapiens, UniProt P17482 171-250)
Chain of HOXB9 (Homo sapiens, UniProt P17482 171-250) (P17482 171-250): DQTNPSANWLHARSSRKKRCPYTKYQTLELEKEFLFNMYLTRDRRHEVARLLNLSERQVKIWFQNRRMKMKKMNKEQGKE

HOXB9 [6] = target: HOXB9 (Homo sapiens, UniProt P17482 171-250, R186Q)
Chain of HOXB9 (Homo sapiens, UniProt P17482 171-250, R186Q) (P17482 171-250 R186Q): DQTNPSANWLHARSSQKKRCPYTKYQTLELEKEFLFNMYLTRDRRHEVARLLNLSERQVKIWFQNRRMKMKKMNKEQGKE

MSX2 [7] = target: MSX2 (Homo sapiens, UniProt P35548 130-214)
Chain of MSX2 (Homo sapiens, UniProt P35548 130-214) (P35548 130-214): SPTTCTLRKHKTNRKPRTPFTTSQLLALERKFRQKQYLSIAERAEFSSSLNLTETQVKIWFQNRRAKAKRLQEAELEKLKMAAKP

MSX2 [8] = target: MSX2 (Homo sapiens, UniProt P35548 130-214, F161Y)
Chain of MSX2 (Homo sapiens, UniProt P35548 130-214, F161Y) (P35548 130-214 F161Y): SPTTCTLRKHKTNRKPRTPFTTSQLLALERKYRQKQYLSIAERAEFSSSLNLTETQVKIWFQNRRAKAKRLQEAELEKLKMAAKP

NKX2-6 [9] = target: T1, NKX2-6 (Homo sapiens, UniProt A6NCS4 118-204)
T1 sequence: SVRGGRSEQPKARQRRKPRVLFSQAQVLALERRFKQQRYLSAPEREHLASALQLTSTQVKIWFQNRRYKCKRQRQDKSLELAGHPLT

NKX2-6 [10] = target: T2, NKX2-6 (Homo sapiens, UniProt A6NCS4 118-204, F151L)
T2 sequence: T1 sequence with F34L

Chain of HOXA2 (Homo sapiens, UniProt O43364 129-215, Y150S) (O43364 129-215 Y150S): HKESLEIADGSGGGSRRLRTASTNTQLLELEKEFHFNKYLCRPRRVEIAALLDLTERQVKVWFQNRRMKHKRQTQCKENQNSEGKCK
Chain of HOXA2 (Homo sapiens, UniProt O43364 129-215) (O43364 129-215): as the sequence (O43364 129-215 Y150S) above, with S22Y counted along it
Chain of HOXA2 (Homo sapiens, UniProt O43364 129-215, R185T) (O43364 129-215 R185T): as the sequence (O43364 129-215 Y150S) above, with S22Y, R57T counted along it
Chain of HOXA2 (Homo sapiens, UniProt O43364 129-215, R185K) (O43364 129-215 R185K): as the sequence (O43364 129-215 Y150S) above, with S22Y, R57K counted along it

CGATTACA was tested, and the binding signal (HOXA2 [1]) was 10.3 upbm affinity estimate (log intensity, higher = more binding, comparable within an allelic series), the binding signal (HOXA2 [2]) was 12 upbm affinity estimate (log intensity, higher = more binding, comparable within an allelic series) and the binding signal (HOXA2 [3]) was 10.7 upbm affinity estimate (log intensity, higher = more binding, comparable within an allelic series). The binding signal (HOXA2 [4]) was 9.9 upbm affinity estimate (log intensity, higher = more binding, comparable within an allelic series).

In the case of CTGATTAA, the binding signal (HOXA2 [1]) is reported as 11.9 upbm affinity estimate (log intensity, higher = more binding, comparable within an allelic series), the binding signal (HOXA2 [2]) is reported as 12.9 upbm affinity estimate (log intensity, higher = more binding, comparable within an allelic series) and the binding signal (ALX1) is reported as 11.1 upbm affinity estimate (log intensity, higher = more binding, comparable within an allelic series). For the same sequence, the binding signal (HOXA2 [3]) was 10.8 upbm affinity estimate (log intensity, higher = more binding, comparable within an allelic series) and the binding signal (HOXA2 [4]) was 11.5 upbm affinity estimate (log intensity, higher = more binding, comparable within an allelic series).

With CGTCATTA the binding signal (HOXA2 [1]) was 12.3 upbm affinity estimate (log intensity, higher = more binding, comparable within an allelic series), the binding signal (HOXA2 [2]) was 13.2 upbm affinity estimate (log intensity, higher = more binding, comparable within an allelic series) and the binding signal (HOXA2 [3]) was 10.8 upbm affinity estimate (log intensity, higher = more binding, comparable within an allelic series). The binding signal (HOXA4) was 11.4 upbm affinity estimate (log intensity, higher = more binding, comparable within an allelic series) and the binding signal (HOXA2 [4]) was 12.3 upbm affinity estimate (log intensity, higher = more binding, comparable within an allelic series).

With AACCTAAT the binding signal (HOXA2 [1]) was 10.5 upbm affinity estimate (log intensity, higher = more binding, comparable within an allelic series), the binding signal (HOXA2 [2]) was 12.1 upbm affinity estimate (log intensity, higher = more binding, comparable within an allelic series) and the binding signal (HOXA2 [3]) was 10.6 upbm affinity estimate (log intensity, higher = more binding, comparable within an allelic series). For the same sequence, the binding signal (HOXA2 [4]) was 10.3 upbm affinity estimate (log intensity, higher = more binding, comparable within an allelic series).

AAGGCCCC was tested, and the binding signal (HOXA2 [1]) was 7.25 upbm affinity estimate (log intensity, higher = more binding, comparable within an allelic series), the binding signal (HOXA2 [2]) was 10.3 upbm affinity estimate (log intensity, higher = more binding, comparable within an allelic series) and the binding signal (HOXA2 [3]) was 10.3 upbm affinity estimate (log intensity, higher = more binding, comparable within an allelic series). For the same sequence, the binding signal (HOXA2 [4]) was 7.19 upbm affinity estimate (log intensity, higher = more binding, comparable within an allelic series).

With AATCAGCT the binding signal (HOXA2 [1]) was 10.1 upbm affinity estimate (log intensity, higher = more binding, comparable within an allelic series), the binding signal (HOXA2 [2]) was 11.9 upbm affinity estimate (log intensity, higher = more binding, comparable within an allelic series) and the binding signal (HOXA2 [3]) was 10.7 upbm affinity estimate (log intensity, higher = more binding, comparable within an allelic series). For the same sequence, the binding signal (HOXA2 [4]) was 9.77 upbm affinity estimate (log intensity, higher = more binding, comparable within an allelic series).

With CCCCCTCC the binding signal (HOXA2 [1]) was 6.95 upbm affinity estimate (log intensity, higher = more binding, comparable within an allelic series), the binding signal (HOXA2 [2]) was 9.98 upbm affinity estimate (log intensity, higher = more binding, comparable within an allelic series) and the binding signal (HOXA2 [3]) was 10.1 upbm affinity estimate (log intensity, higher = more binding, comparable within an allelic series). The binding signal (HOXA2 [4]) was 6.89 upbm affinity estimate (log intensity, higher = more binding, comparable within an allelic series).

GGATATTA was tested, and the binding signal (HOXA2 [1]) was 10.4 upbm affinity estimate (log intensity, higher = more binding, comparable within an allelic series), the binding signal (HOXA2 [2]) was 12 upbm affinity estimate (log intensity, higher = more binding, comparable within an allelic series) and the binding signal (HOXA2 [3]) was 10.8 upbm affinity estimate (log intensity, higher = more binding, comparable within an allelic series). For the same sequence, the binding signal (HOXA2 [4]) was 10.6 upbm affinity estimate (log intensity, higher = more binding, comparable within an allelic series).

CCCCCCCG was tested, and the binding signal (HOXA2 [1]) was 6.93 upbm affinity estimate (log intensity, higher = more binding, comparable within an allelic series), the binding signal (HOXA2 [2]) was 9.85 upbm affinity estimate (log intensity, higher = more binding, comparable within an allelic series) and the binding signal (HOXA2 [3]) was 10.2 upbm affinity estimate (log intensity, higher = more binding, comparable within an allelic series). For the same sequence, the binding signal (HOXA2 [4]) was 7.13 upbm affinity estimate (log intensity, higher = more binding, comparable within an allelic series).

CTACGCCC was tested, and the binding signal (HOXA2 [1]) was 7.29 upbm affinity estimate (log intensity, higher = more binding, comparable within an allelic series), the binding signal (HOXA2 [2]) was 10.3 upbm affinity estimate (log intensity, higher = more binding, comparable within an allelic series) and the binding signal (HOXA2 [3]) was 10.5 upbm affinity estimate (log intensity, higher = more binding, comparable within an allelic series). The binding signal (HOXA2 [4]) was 7.38 upbm affinity estimate (log intensity, higher = more binding, comparable within an allelic series).

For ACATTACA, the binding signal (HOXB9 [5]) was 10.6 upbm affinity estimate (log intensity, higher = more binding, comparable within an allelic series) and the binding signal (HOXB9 [6]) was 10.5 upbm affinity estimate (log intensity, higher = more binding, comparable within an allelic series).

For TAATAGTA, the binding signal (HOXB9 [5]) was 10.9 upbm affinity estimate (log intensity, higher = more binding, comparable within an allelic series), the binding signal (MSX2 [7]) was 11.7 upbm affinity estimate (log intensity, higher = more binding, comparable within an allelic series) and the binding signal (HOXB9 [6]) was 10.8 upbm affinity estimate (log intensity, higher = more binding, comparable within an allelic series). For the same sequence, the binding signal (MSX2 [8]) was 11.5 upbm affinity estimate (log intensity, higher = more binding, comparable within an allelic series).

In the case of ACAACTTA, the binding signal (HOXA2 [1]) is reported as 9.5 upbm affinity estimate (log intensity, higher = more binding, comparable within an allelic series), the binding signal (HOXA2 [3]) is reported as 10.7 upbm affinity estimate (log intensity, higher = more binding, comparable within an allelic series) and the binding signal (HOXA2 [4]) is reported as 9.5 upbm affinity estimate (log intensity, higher = more binding, comparable within an allelic series).

For CCTATTTA, the binding signal (HOXB9 [5]) was 10.4 upbm affinity estimate (log intensity, higher = more binding, comparable within an allelic series), the binding signal (NKX2-6 [9]) was 11.2 upbm affinity estimate (log intensity, higher = more binding, comparable within an allelic series) and the binding signal (HOXB9 [6]) was 10.2 upbm affinity estimate (log intensity, higher = more binding, comparable within an allelic series). For the same sequence, the binding signal (NKX2-6 [10]) was 9.86 upbm affinity estimate (log intensity, higher = more binding, comparable within an allelic series).

In the case of AAAAATTG, the binding signal (HOXA2 [1]) is reported as 8.96 upbm affinity estimate (log intensity, higher = more binding, comparable within an allelic series) and the binding signal (HOXA2 [4]) is reported as 8.94 upbm affinity estimate (log intensity, higher = more binding, comparable within an allelic series).

With CACACTAA the binding signal (HOXB9 [5]) was 9.92 upbm affinity estimate (log intensity, higher = more binding, comparable within an allelic series), the binding signal (MSX2 [7]) was 10.8 upbm affinity estimate (log intensity, higher = more binding, comparable within an allelic series) and the binding signal (HOXB9 [6]) was 9.82 upbm affinity estimate (log intensity, higher = more binding, comparable within an allelic series). For the same sequence, the binding signal (MSX2 [8]) was 10.7 upbm affinity estimate (log intensity, higher = more binding, comparable within an allelic series).

GTTTGCAA was tested, and the binding signal (HOXA2 [1]) was 8.76 upbm affinity estimate (log intensity, higher = more binding, comparable within an allelic series) and the binding signal (HOXA2 [4]) was 8.78 upbm affinity estimate (log intensity, higher = more binding, comparable within an allelic series).

For AAATCAGC, the binding signal (HOXA2 [1]) was 9.59 upbm affinity estimate (log intensity, higher = more binding, comparable within an allelic series), the binding signal (HOXA2 [3]) was 10.7 upbm affinity estimate (log intensity, higher = more binding, comparable within an allelic series) and the binding signal (HOXA2 [4]) was 9.43 upbm affinity estimate (log intensity, higher = more binding, comparable within an allelic series).

AGATGACC was tested, and the binding signal (HOXA2 [1]) was 9.18 upbm affinity estimate (log intensity, higher = more binding, comparable within an allelic series), the binding signal (HOXA2 [3]) was 10.5 upbm affinity estimate (log intensity, higher = more binding, comparable within an allelic series) and the binding signal (HOXA2 [4]) was 9.29 upbm affinity estimate (log intensity, higher = more binding, comparable within an allelic series).

In the case of CTACTATA, the binding signal (HOXB9 [5]) is reported as 10.2 upbm affinity estimate (log intensity, higher = more binding, comparable within an allelic series) and the binding signal (HOXB9 [6]) is reported as 10 upbm affinity estimate (log intensity, higher = more binding, comparable within an allelic series).
